Laboratory results published in PubChem BioAssay AID1259422 (The Scripps Research Institute Molecular Screening Center, 2018).
In all, about 640,000 compounds went through this assay and about 9,300 (1.5%) were called active. What follows is part of a selection rich in actives, with near analogues and random picks from the rest. A number with no mark means an inactive call. No stated cut-off is given here; in the data, active means inhibition above about 32%; inactive means the rest.

Test: TEAD-YAP interaction inhibition, primary screen, TEAD-YAP interaction inhibitor project, luminescence, HEK-TIYL cells (AID 1259422);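 further: 0% = median of test compound wells and 100% = reference inhibitor wells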
Conditions: TEAD-Gal4/YAP UAS-luciferase luminescence, at 9.12 µM, hits give high values
For `COc1cccc(/C=C(\C#N)c2nn(CCO)c(N)c2C#N)c1OCc1ccc(Cl)cc1Cl`, the inhibition was 2.5%.
Work on `Cc1cccc(NC(=O)CC(C)(C)C)n1` yielded an inhibition of -13.5%.
For `CCOCCOC(=O)C1=C(C)NC2=C(C(=O)CC(c3cccs3)C2)C1c1ccc(OC(C)=O)cc1` (stereo not drawn), the inhibition was 7.32%.
In the case of `CC(C)Cn1c(C2CC(=O)N(c3ccccc3)C2)nc2ccccc21` (stereo not drawn), the inhibition is reported as 3.79%.
For `O=C(Nc1nc2c(s1)CN(Cc1ccccc1)CC2)c1cc(Cl)ccc1Cl`, the inhibition was -2.92%.
For `O=C(CNC(=O)c1ccc(Br)o1)OCC(=O)c1ccc(Br)cc1`, the inhibition was 4.37%.
`Cc1ccc(S(=O)(=O)N(CC(=O)N2CCCC2)c2ccc(Cl)cc2C)cc1` showed an inhibition of 2.4%.
For `COc1ccccc1N1CCN(C(=O)COc2ccc(Cl)cc2C)CC1`, the inhibition was 58.5% (active).
`CCCCOC(=O)c1cc(-c2ccc(OC)cc2)nc2ccc(Br)cc12` gave an inhibition of 0.12%.
In the case of `CC(=O)Oc1ccc(N(C(C)=O)S(=O)(=O)c2c(C)cc(C)cc2C)cc1`, the inhibition is reported as -4.17%.
Work on `COc1ccccc1NC(=O)Nc1nnc(CSCc2ccc(F)cc2)s1` yielded an inhibition of 11.6%.
Molecule `OCCNc1nc(N2CCCC2CO)nc2c1ncn2-c1ccsc1` (stereo not drawn) has an inhibition of 14.6%.
`CCOC(=O)C1=C(C)NC(=S)NC1c1cc(OC)ccc1Br` (stereo not drawn) showed an inhibition of -4.97%.
Molecule `CCNc1nc(NCCCN2CCCC2=O)c2ncn(-c3ccccc3)c2n1` has an inhibition of 4.42%.
Work on `COc1cc(C2CC(=O)Nc3cc4c(cc32)OCO4)ccc1O` (stereo not drawn) yielded an inhibition of -0.17%.
`Cc1cc(Nc2ccccc2Cl)n2nc(C)nc2n1` gave an inhibition of -1.89%.
`Cc1nn(C)c(C)c1-c1cncc(C(=O)NCc2cccc(C(F)(F)F)c2)c1` showed an inhibition of -3.32%.
Work on `O=C(/C=C\c1ccccc1)N1CCN(Cc2nnnn2-c2cccc(F)c2)CC1` yielded an inhibition of 14.7%.
With `COc1ccc(Nc2cc(=O)oc3ccccc23)cc1` the inhibition was 36.2% (active).
With `Cc1[nH]c2ccccc2c1/C=N/NC(=O)/C(=C/c1ccccc1O)NC(=O)c1ccccc1` the inhibition was 83% (active).
For `C=CCc1ccc(OCCN2CC(C)OC(C)C2)c(OC)c1` (stereo not drawn), the inhibition was -7.73%.
With `Fc1cnc(Nc2ccc(N3CCNCC3)cc2)cc1-n1cnc(Nc2ccccc2)n1` the inhibition was 64.6% (active).
Work on `Cc1ccc(-c2nn3cc(-c4ccccc4)c4c3n2CCCC4)cc1` yielded an inhibition of -4.85%.
For `O=C(NCc1ccccc1)C1CC12CCN(Cc1ccsc1)CC2` (stereo not drawn), the inhibition was 50.1% (active).
In the case of `CCOc1ccccc1OCC(=O)NN`, the inhibition is reported as 58.7% (active).
Work on `NC(=O)Cn1c(=O)n(CCCCC(=O)NCc2ccccc2Cl)c(=O)c2ccccc21` yielded an inhibition of 2.5%.
In the case of `CC(=O)C1=C(c2ccc(C(C)(C)C)cc2)N(C(C)=O)n2cnnc2S1`, the inhibition is reported as 84% (active).
With `CC(C)n1c(Nc2ccc(N3CCOCC3)cc2)nc2c(NCCc3ccc(O)cc3)ncnc21` the inhibition was 12.6%.
Work on `Nc1c(Cl)cc(N2C(=O)c3cccc([N+](=O)[O-])c3C2=O)cc1Br` yielded an inhibition of -3.28%.
With `COc1ccc(Nc2ccccc2)cc1` the inhibition was -22.2%.
With `COc1ccc(NC(=O)CNC(=O)Cn2cnc3sc(C)cc3c2=O)c(OC)c1` the inhibition was 7.78%.
`CCOC(=O)c1cnc2nc(NCc3cccc(OC)c3)[nH]n2c1=O` showed an inhibition of 3.92%.
`COc1ccc(CCn2c(SCC(=O)Nc3ccc(C)c(C)c3)nc3ccccc3c2=O)cc1OC` gave an inhibition of 8.03%.
Molecule `O=C(O)/C(=C\c1ccccc1)NC(=O)c1ccc(Br)cc1` has an inhibition of -2.04%.
`CC(C)N(C)C1CCN(S(=O)(=O)c2cccc([N+](=O)[O-])c2)CC1` showed an inhibition of -1.4%.
With `CCc1nc(SCC(N)=O)c2c3c(sc2n1)CCCC3` the inhibition was -22.7%.
For `COc1ccc(-c2cn3c4ccccc4n(N)c3n2)cc1`, the inhibition was 90% (active).
In the case of `CC(C)(C)NC(=O)CCc1nc(-c2ccc(C(C)(C)C)cc2)no1`, the inhibition is reported as 50.6% (active).
`COc1cc(N2CCOCC2)ccc1Nc1cc(Nc2ccccc2-n2cccn2)c(C(F)(F)F)cn1` gave an inhibition of -8.57%.
For `O=C(CSc1nnc(NC(=O)C2CCC2)s1)NCc1cccs1`, the inhibition was 5.18%.
Molecule `CCN1/C(=c2/s/c(=C3/C(=O)N(c4ccccc4)NC3=Nc3ccccc3)n(CC)c2=O)Sc2ccc(OC)cc21` has an inhibition of 5.23%.
Molecule `COc1cc(Nc2nc(NCc3cccnc3)nc3c2ncn3-c2ccsc2)cc(OC)c1OC` has an inhibition of 0.91%.
With `N/C(=N/OC(=O)c1ccccc1I)c1nonc1N` the inhibition was -2.53%.
Molecule `Cc1cc(=O)oc2c(/C=N\NC(=O)c3ccc(Br)cc3)c(O)ccc12` has an inhibition of 5.44%.
`CC(=O)N(C1=C(N2CCOCC2)C(=O)c2ccccc2C1=O)C1CCCCC1` gave an inhibition of 13.4%.
For `Cc1ccnc(NC(c2ccccc2Cl)c2ccc3cccnc3c2O)c1` (stereo not drawn), the inhibition was 77.9% (active).
Molecule `Cc1ccc(CNC(=O)C(=O)N/N=C/c2ccccc2I)cc1` has an inhibition of -10.4%.
Work on `CC1=C(C(=O)Nc2ccc(Cl)cc2)C(c2cccc(Cl)c2)NC(=O)N1` (stereo not drawn) yielded an inhibition of 6.92%.
In the case of `COc1ccc(NC(=O)Cc2c[nH]c3ccccc23)cc1Cl`, the inhibition is reported as 4.42%.
For `NC1=NC(=Nc2ccc(N3CCCCC3)cc2)c2ccccc21`, the inhibition was 60.5% (active).
`Cc1nc(NC(=O)c2ccoc2C)sc1C` gave an inhibition of -21.2%.
For `Cc1ccccc1C(=O)Nc1ccc(Br)c(Cl)c1`, the inhibition was -77.6%.
`O=c1c(-c2ccon2)coc2cc(O)ccc12` gave an inhibition of -4%.
Work on `COc1ccc(C)cc1NC(=O)CN1C(=O)C(C)N(c2ccc(C)cc2)C1=O` (stereo not drawn) yielded an inhibition of 8.14%.
In the case of `Cc1ccc(Nc2nc3nonc3nc2Nc2ccccc2F)cc1`, the inhibition is reported as 69.4% (active).
`COc1cc(Nc2nc(NCc3cccnc3)c3ncn(-c4ccsc4)c3n2)cc(OC)c1OC` gave an inhibition of 30.7%.
For `COC1CCN(c2ncn(-c3ccc(Nc4nccc(-c5cncc(N6CCOCC6)c5)n4)cc3)n2)CC1`, the inhibition was 51.5% (active).
Work on `COCc1cc(C(C)=O)ccc1OCC(=O)c1cc(C)n(-c2ccc(F)cc2)c1C` yielded an inhibition of -1.2%.
`CC(=O)Oc1ccc(C(=O)Nc2ccncc2)cc1` gave an inhibition of 1.93%.
For `CCN(CC)C(=O)C1CCCN(c2ncnc3c2c(-c2ccccc2)cn3-c2cccc(Cl)c2)C1` (stereo not drawn), the inhibition was -12.8%.
`CC(=O)NC1C(Oc2ccc(C)cc2C)OC(COC(C)=O)C(OC(C)=O)C1OC(C)=O` (stereo not drawn) showed an inhibition of 0.55%.
In the case of `CCC1CCCCN1C(=O)Cn1c2ccccc2c(=O)c2cc(C)ccc21` (stereo not drawn), the inhibition is reported as -3.07%.
Molecule `CCCn1c(=N)c(C(=O)OCC)cc2c(=O)n3cc(C)ccc3nc21` has an inhibition of 1.52%.
